We go through 53 compounds from ChEMBL document CHEMBL3988442, “University of Dundee, Small-Polar-MMV Screening Library” (2021).

The whole screen tested about 48,000 compounds, of which about 13,000 (27%) showed an effect of 50% or more. The list shows a part of the results.

The test system of the assay is Wolbachia pipientis. Kind of assay: Anti-Wolbachia Cell-Based Screen. It is filed as functional. The note with it: 5 µM. Also noted: scale not given: in the data most compounds retested in dose-response had high values.
With `Cc1ccc(CN2CC[C@@H]3O[C@@H](C(=O)N4CCN(C)CC4)C[C@@H]32)cc1.O=C(O)C(F)(F)F.O=C(O)C(F)(F)F`, the “Percent Effect” value came out at 117.4%.
For `O[C@H]1[C@H](n2cc(-c3cncnc3)nn2)c2ccccc2C12CCNCC2`, the “Percent Effect” value was found to be -31.96%.
For `COc1ccc(OC)c(NC(=O)CSc2ccc3nncn3n2)c1` the value was 92.9%; for `Cc1n[nH]c(C)c1CNC(=O)NC1CCCN(c2ccccc2F)C1` (stereo not drawn), -5.16%.
For `Cc1noc(C2CCCN(C(=O)c3cccc(Cl)c3)C2)n1` (stereo not drawn) the value was -10.95%; for `O=C(NCC1CCN(CCc2ccccc2)C1)c1c(F)cccc1F` (stereo not drawn), -12.95%.
Next, `Cc1ccc(N2CC3(CCN(C(=O)c4ccoc4)C3)C2)nn1`: 11.71%; `O=C(c1cccc(CN2CCCC2)c1)N1CCCC(n2cncn2)C1` (stereo not drawn): -4.839%.
For `CCN1CCN(CCNc2nc3ccc(C)cc3c(=O)n2C)CC1`, the “Percent Effect” value is reported as 1.756%.
As for `O=c1[nH][nH]cc1-c1ccnc(NCCN2CCCC2)n1`, the “Percent Effect” value is reported as -6.447%.
`Cc1cnc(NC(=O)c2cccc(CN(C)Cc3ccno3)c2)s1`: the “Percent Effect” value is on record as 0.9625%.
For the compound `COCCO[C@@H]1CCN(C(=O)c2ccc(C)o2)[C@@H]1Cc1cnn(C)c1`, the “Percent Effect” value is -2.237%.
Next, `CN(C)C1COC2(CCN(Cc3nccs3)CC2)C1.O=C(O)C(F)(F)F.O=C(O)C(F)(F)F` (stereo not drawn): 52.92%; `O=C(CCO)N1CC2(CCN(c3ccccc3)C2)C1`: 3.033%; `CC(C)c1nccn1CC1CCCN1Cc1nc2ccccc2n1C` (stereo not drawn): -4.978%.
Next, `Cc1ccc(S(=O)(=O)N2CCCC(c3n[nH]cc3C(=O)N(C)C)C2)cc1` (stereo not drawn): 125.7%; `O=C(C1CCCC1)N1CC2(CCN(C3COC3)C2)OCc2ccccc21` (stereo not drawn): 114.9%; `O=C(N[C@@H]1CN(Cc2ccc3c(c2)OCO3)[C@@H]2CCCO[C@@H]21)C1CC1`: -19.8%.
As to `CC1CCN(C(=O)Cn2cc(I)cn2)CC1`, the “Percent Effect” value was 2.364%.
In the case of `C=C(C)COc1cccc(CNC(CC)c2ccnn2C)c1` (stereo not drawn), the “Percent Effect” value turned out to be -16.98%.
Take `CN1CCCC(c2cccc(Cc3ccccc3Cl)n2)C1` (stereo not drawn): the “Percent Effect” value came out at -5.601%.
Consider `Cc1ccccc1-n1cnc(Cl)c1C(=O)O`, for which the “Percent Effect” value was found to be 65.1%.
`O=C(c1cccc(Cl)c1Cl)N1CCN(CC(O)Cn2cccn2)CC1` (stereo not drawn): the “Percent Effect” value is on record as -7.394%.
`Fc1cccc(CNCC2OCCc3cn(CC4CCOCC4)nc32)c1.O=C(O)C(F)(F)F` (stereo not drawn): the “Percent Effect” value is reported as -13.58%.
Next, `Cn1ncnc1NS(=O)(=O)c1ccccc1`: -4.376%.
Next, `Cc1[nH]c2c(F)cccc2c1CC(=O)NCCCNc1cccnc1`: 12%.
For `CC(C)(C)c1csc(CNC(=O)C2NCCc3[nH]cnc32)n1` (stereo not drawn), the “Percent Effect” value turned out to be -12.08%.
Next, `CCc1nnc2n1CCN(Cc1ccc3c(c1)OCCO3)C2`: 1.979%; `c1ccc2[nH]c(C3CCN(Cc4nnc(C5CC5)o4)CC3)nc2c1`: -0.6702%.
Take `O=C(O)c1csc(S(=O)(=O)N2CCN(Cc3c(F)cccc3Cl)CC2)c1`: the “Percent Effect” value is 1.307%.
For `O=C(c1cnc[nH]1)N1CCC(Oc2cccnc2)CC1` the value was -5.216%.
Next, `Cc1cccc(Cc2cc(C)nc(C3CCCNC3)c2)c1` (stereo not drawn): 70.21%.
For `O=C1CN(C(=O)c2cc(-c3ccco3)nc3c(Cl)cccc23)CCN1`, the “Percent Effect” value is -11.35%.
As to `CN(C)c1cc2c(nn1)CCN(C(=O)c1cc3ccccc3o1)C2`, the “Percent Effect” value is given as 1.758%.
With `C=C1C(C)(C)[C@H]2CC[C@]1(C(=O)N1CCC(n3cc(CO)nn3)CC1)C2`, the “Percent Effect” value came out at 93.63%.
For `COc1cc(CCC(=O)N2CCC(c3cc4nccnc4[nH]3)CC2)on1` the value was 109.8%.
Consider `CN(Cc1ccccc1)CC1CC2(CO1)CN(Cc1cnn(C)c1)C2` (stereo not drawn), for which the “Percent Effect” value is listed as -2.148%.
Take `CCn1nc(C)c(CN(Cc2ccccn2)Cc2ccccc2Cl)c1C`: the “Percent Effect” value amounted to 105.5%.
As for `CCn1cc(CN2CCCN(C(=O)CCc3cnn(C)c3)CC2)cn1`, the “Percent Effect” value is recorded as 103.4%.
For `COCCN(Cc1cc(O)nc2ccccc12)C(=O)NC(C)C` the value was 129.1%; for `O=C(NCc1ccccc1)N1CCC(Oc2ncccc2Cl)CC1`, 6.296%.
For `CC[C@H](CO)NC(=O)c1coc(COc2ccccc2F)n1` the value was -31.99%.
Next, `O=C(Cc1ccc(F)cc1)NCC(O)(c1cccs1)C1CC1` (stereo not drawn): -8.989%; `COc1c(F)cc(NCC(=O)NC(C)(C#N)C2CC2)cc1F` (stereo not drawn): -10.88%; `Cc1sc2ncnc(N3CCCC3Cn3cccn3)c2c1C` (stereo not drawn): 126.3%.
Regarding `CC(C)(O)CNC(=O)c1sccc1Br`, the “Percent Effect” value is 4.512%.
For `Cc1cnn(C2CCCN(C(=O)c3cc(-c4cccs4)n[nH]3)C2)c1` (stereo not drawn) the value was -22.99%.
Regarding `CC1c2ncc(Cn3cccn3)n2CCN1S(=O)(=O)C1CC1` (stereo not drawn), the “Percent Effect” value worked out at 92.87%.
Next, `Cn1ccnc1CNc1nccc(-c2ncnn2C)n1`: 23.33%.
Consider `Cc1noc(CN2CCN(CC(C)O)CC2)n1` (stereo not drawn), for which the “Percent Effect” value is reported as 16.1%.
For `Cc1ccc(CN2CCN(c3nc4c(s3)c(C)nn4C)C(C)C2=O)cc1` (stereo not drawn) the value was -1.858%.
As to `CC(=O)c1cccc(S(=O)(=O)N2CSCC2C(=O)NCC(F)(F)F)c1` (stereo not drawn), the “Percent Effect” value came to 8.95%.
As to `Cc1nc(CN2C[C@@H]3CCCO[C@@H]3[C@H](NC(=O)CC3CC3)C2)cs1.O=C(O)C(F)(F)F`, the “Percent Effect” value came out at -2.843%.
